# Inconclusive results are not listed. A call without a number means that no potency is given here. The source made the active and inactive calls. Calls come from the whole dose curve; as a rule, active = well fitted cell-killing curve with a large enough effect; inconclusive = small, poorly fitted or top-dose-only effect, or effect the other way; inactive = flat fitted curve, though single readings scatter.
# Experiment: Compound cytotoxicity measured by an ATP content assay as a counter-screen for lead compounds in human astrocytes
# Conditions: human astrocytes viability, ATP luminescence; series mostly up to 46.1 µM
# Procedure: National Center for Advancing Translational Sciences [NCATS] Johns Hopkins University School of Medicine Florida State University Assay Overview: Many compounds can cause cytotoxicity at high compound concentrations. […] The compound cytotoxicity may also cause side effects or toxicity in human. Thus, the compound cytotoxicity needs to be measured in each cell type and each compound incubation time - same as these in the compound screening assay. The compound cytotoxicity can be measured by cell viability assays such as the ATP content assay. We use an ATP content assay kit for cell viability measurement. It measures ATP content (level) in human astrocytes using a luminescence readout that is proportional to viable cell numbers. Decrease in the luminescence signal after the compound treatment indicates reduced cell viability and cell death caused by compound treatment.
# Assay Protocol Summary: The medium for astrocytes contains AM basal medium (ScienCell, Cat.# 1801), AGS (ScienCell, Cat.# 1801), 10% FBS, and 1% Pen/Strep. The ATP content assay kit (PerkinElmer, Cat.# 6016731) was used to determine cell viability. The reagent was reconstituted and prepared as described by the manufacturer. Cells were seeded in 384- or 1536-well assay plates and cultured at 37 C with 5% CO2 for 16 to 20 hours. The typical cell seeding density in the 1536-well plate assay is 350 cells/well in 3 ul medium for astrocytes in the tissue cultured treated/PDL coated plates. Compounds were added to cells and incubated for a specific time such as 6, 24, or 72 hours before addition of the reagent mixture of the ATP content assay kit at 1:1 ratio. After incubation at room temperature for 10 minutes, the luminescence intensity in assay plates was measured using a ViewLux plate reader (PerkinElmer). […] The percentage inhibitions of the decreased cell viability by small molecules were then calculated that indicate compound cytotoxicity.
row,SMILES,Potency
1,COc1cc2nc(N3CCN(C(=O)C4CCCO4)CC3)nc(N)c2cc1OC (stereo not given),inactive
2,CC(C)(C)COc1ccc(-n2cc(C(=O)O)cn2)cc1C#N,inactive
3,C=CCCCCCCCCC(=O)O,inactive
4,Nc1nc2ccc([N+](=O)[O-])cc2s1,inactive
5,O=C(Nc1ccc([N+](=O)[O-])cc1Cl)c1cc(Cl)ccc1O,1.09 µM (active)
6,Cc1nc(N)sc1-c1ccnc(Nc2ccc(N3CCOCC3)cc2)n1,inactive
7,O=C(O)CCC(=O)c1ccc(-c2ccccc2)cc1,inactive
8,CCC(C(=O)O)c1ccc(N2Cc3ccccc3C2=O)cc1 (stereo not given),inactive
9,O=C(O)Cc1ccc(-c2ccccc2)cc1,inactive
10,CC(O)=C(C#N)C(=O)Nc1ccc(C(F)(F)F)cc1,6.9 µM (active)
11,CNC1[C@H](O)C(O[C@@H]2C(O)C(O[C@H]3O[C@H]([C@@H](C)NC)CC[C@H]3N)[C@@H](N)C[C@H]2N)OC[C@]1(C)O (stereo not given in full),inactive
12,CO[C@H]1C(=O)[C@]2(C)[C@@H](OC)C[C@H]3OC[C@@]3(OC(C)=O)[C@H]2[C@H](OC(=O)c2ccccc2)[C@]2(O)C[C@H](OC(=O)[C@H](O)[C@@H](NC(=O)OC(C)(C)C)c3ccccc3)C(C)=C1C2(C)C,inactive
13,CC(C(=O)O)c1ccc(C(=O)c2cccs2)cc1 (stereo not given),inactive
14,Nc1ccc(O)c(C(=O)O)c1,inactive
15,CC1(C)OC2=C(C(=O)c3ccccc3C2=O)[C@H](NCc2ccccc2)[C@H]1O,8.91 µM (active)
16,O=C(Nc1ccc(C(=O)O)c(O)c1)c1ccccc1,inactive
17,O=C(/C=C/c1ccc(O)cc1)c1ccc(O)cc1O,inactive
18,O=c1c(-c2ccc(O)cc2)coc2cc(OC3O[C@H](CO)[C@H](O)[C@H](O)[C@H]3O)cc(O)c12 (stereo not given in full),inactive
19,O=C1C[C@@H](c2ccc(O)cc2)Oc2cc(O)cc(O)c21,inactive
20,NC(=O)c1cccc2[nH]c(-c3ccc([C@H]4CCCN4)cc3F)nc12,5.48 µM (active)

row,SMILES,Potency
1,O=C1NC(=O)C(=Cc2ccc(-c3ccc(F)cc3)o2)S1,inactive
2,COc1ccc2nc(NC(=O)Nc3ccccc3)sc2c1,19.5 µM (active)
3,CC=CC[C@@H](C)C(=O)[C@H]1C(=O)N[C@@H](C(C)C)C(=O)N(C)CC(=O)N(C)[C@@H](CC(C)C)C(=O)N[C@@H](C(C)C)C(=O)N(C)[C@@H](CC(C)C)C(=O)N[C@@H](C)C(=O)N[C@H](C)C(=O)N(C)[C@@H](CC(C)C)C(=O)N(C)[C@@H](CC(C)C)C(=O)N(C)[C@@H](C(C)C)C(=O)N1C,inactive
4,O=C(O)c1ccccc1Nc1cccc(C(F)(F)F)c1,inactive
5,COc1ccc(-c2cc(=O)c3c(O)cc(O)cc3o2)cc1O,inactive
6,CN(C)CCCSc1ccccc1NC(=O)/C=C/c1ccccc1,inactive
7,O=C(Nc1cc2cc[nH]c2cn1)c1ccccc1,0.489 µM (active)
8,COc1ccc(-c2cc(=S)ss2)cc1,inactive
9,CC(C(=O)O)c1ccc(-c2ccccc2)c(F)c1 (stereo not given),inactive
10,C[C@@H](N)c1ccc(C(=O)Nc2ccnc3[nH]ccc23)cc1,inactive
11,Nc1ncnc2c1ncn2[C@@H]1O[C@@H](CO)[C@H](O)[C@H]1O,inactive
12,O=C(c1ccccc1)c1ccc2n1CCC2C(=O)O (stereo not given),inactive
13,CCCCCNC(=O)N1CCC(CN(Cc2ccc(Cl)cc2)Cc2ccc([N+](=O)[O-])s2)C1 (stereo not given),inactive
14,CCOC1OC(=O)C[C@H]1NC(=O)[C@@H]1CCCN1C(=O)[C@@H](NC(=O)c1ccc(N)c(Cl)c1)C(C)(C)C (stereo not given in full),inactive
15,CCCCCCCC/C=C/C(=O)O,inactive
16,Cc1cc(O)c2c(c1)C(=O)c1cc(O)cc(O)c1C2=O,inactive
17,N#CC1(c2ccc(NC(=O)c3cccnc3NCc3ccncc3)cc2)CCCC1,inactive
18,CN(C)c1ccc(C(=C2C=CC(=[N+](C)C)C=C2)c2ccccc2)cc1,inactive
19,Oc1ccc(/C=C/c2cc(O)cc(O)c2)cc1,10.9 µM (active)
20,CC(=C(CCOC(=O)C(C)C)SSC(CCOC(=O)C(C)C)=C(C)N(C=O)Cc1cnc(C)nc1N)N(C=O)Cc1cnc(C)nc1N,inactive
